BaF3 tox: parental Ba/F3 viability inhibition as JAK2V617F counter-screen | CellTiter-Glo ATP luminescence | inhibition, % at 5.6 µM | hit rate 1.1% among 220,000 | AID 1486;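 active means inhibition above a per-campaign cutoff, the mean inhibition of all tested compounds plus 3 SD, cut at about 27% in these data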;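 further: 0% = DMSO wells and 100% = JAK Inhibitor I control wells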
KLF5 inh: inhibitors of KLF5 expression; AID 1700; DLD-1 KLF5 promoter-luciferase reporter, luminescence; inhibition, % at 5 µM; hit rate 0.23% among 290,000;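 active means inhibition above a per-plate limit of that plate's mean compound inhibition plus 3 SD, cut at about 60% in these data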;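 further: 0% = DMSO wells and 100% = LY294002 at 200 µM; higher means less KLF5 promoter-driven luciferase light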
IEC-6 cytotox: counter-screen for KLF5 inhibitors: cytotoxicity in IEC-6 cells; IEC-6 cytotoxicity, luminescence viability; inhibition, % at 5 µM; hit rate 0.78% among 290,000;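 further: 0% = plate median of test compound wells and 100% = cytotoxic reference compound wells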
APP transl inh: APP translation inhibition | hit rate 0.82% among 190,000 | inhibition, % at 2 µM | SH-SY5Y APP 5'UTR-luciferase reporter, luminescence;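 active means inhibition above a set limit, derived from the sample mean plus 3 SD, cut at about 45% in these data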
aSyn 5UTR inh: 5' untranslated region of α-synuclein, MLPCN primary screen; alpha-synuclein 5'UTR reporter, inhibitor activity; inhibition, % (tested at 7.5 µM); hit rate 0.82% among 300,000; in the data active means inhibition above about 60%;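 further: H4 neuroglioblastoma cells stably carrying SNCA 5'UTR luciferase fusion; 0% = DMSO wells and 100% = positive control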
Ba/F3 V617F tox: reduce viability of Ba/F3 cells dependent on JAK2V617F | hit rate 1.1% among 220,000 | inhibition, % at 5.6 µM | Ba/F3 EpoR-JAK2V617F viability, ATP luminescence;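 active means inhibition above the campaign mean plus 3 SD over all tested compounds, cut at about 24% in these data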;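 further: cytokine-independent growth of Ba/F3 cells driven by EpoR plus mutant JAK2; 0% = DMSO-treated cells and 100% = JAK inhibitor I control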
IEC-6 tox confirm: confirmation of cytotoxic compounds in rat IEC-6 intestinal epithelial cells; shares compounds with IEC-6 cytotox; AID 1907; IEC-6 rat intestinal epithelial viability, luminescence; inhibition, % at 5 µM; hit rate 63% among 1,900;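 further: 0% = vehicle and 100% = reference cytotoxic drug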
* marks the source's active call; other numbers are inactive results; ? = inconclusive; · = not tested or not shown. Hits are enriched below; roughly 2.2% of the tested compounds scored in any of these assays. Unless noted, no stated cut-off is given here; in the data, active means inhibition above about 22%; inactive means the rest.

SMILES	BaF3 tox	KLF5 inh	IEC-6 cytotox	APP transl inh	aSyn 5UTR inh	Ba/F3 V617F tox	IEC-6 tox confirm
CCOc1cc(N2CCOCC2)c(OCC)cc1NC(=O)COC(=O)/C=C/c1ccc(OC(F)F)cc1	·	·	·	·	-9.5	·	·
Cc1ccc(C(C)C)c(OCc2ccc(C(=O)N/N=C/c3cccc(O)c3O)cc2)c1	89.9*	34.2	41.4*	79.7*	108.5*	96.8*	78.0*
Cc1ccc(Oc2nc3ccccn3c(=O)c2/C=C(\C#N)C(=O)NC2CCS(=O)(=O)C2)c(C)c1 (stereo unspecified)	·	-5.7	56.3*	·	-16.3	·	34.1*
COc1cc(-c2noc(C)c2/C=C/c2ccc(C(=O)O)cc2)cc(OC)c1OC	·	-5.4	-5.0	·	7.2	·	·
O=C(CSc1nnnn1C1CC2CCC1C2)Nc1ccnc2ccccc12 (stereo unspecified)	63.0*	21.4	35.9*	17.4	·	68.3*	15.9
Cc1ccc(NC(=O)c2cc(S(=O)(=O)N3CCOCC3)cs2)cc1	·	-8.6	96.9*	·	-19.6	·	4.1
COc1cc2ncnc(Nc3ccc4c(c3)OCO4)c2cc1OC	·	-34.0	26.8*	·	-13.6	·	57.6*
COc1ccc(/C=C2\CN(Cc3ccccc3)C/C(=C\c3ccc(OC)c(O)c3)C2=O)cc1O	·	24.6	32.6*	·	106.7*	·	14.8
Cc1ccc(N(C)S(=O)(=O)c2ccc(-c3cc(C)no3)s2)cc1	·	35.4	41.3*	·	-38.1	·	4.8
CC(C1CC2CCC1C2)n1c(-c2cccs2)n[nH]c1=S (stereo unspecified)	2.6	-8.7	4.2	·	27.1	0.1	·
C=CCNc1nnc(Cc2ccc(C(C)C)cc2)c(=O)[nH]1	·	16.5	23.1*	·	-31.9	·	14.3
CCOCCCNC(=O)c1cc(-c2cccnc2)nc2ccc(S(=O)(=O)N3CCC(C)CC3)cc12	·	-49.0	24.4*	·	8.1	·	0.6
CC(C)Sc1nnc(-c2c[nH]c3ccccc23)n1C	9.9	-48.7	0.1	·	-110.5	1.3	·
Cc1ccc(C)c(NS(=O)(=O)c2ccc(-c3cnc(C4CC4)o3)cc2)c1	·	60.5	92.7*	·	93.2*	·	62.2*
CC(=O)c1ccc(Nc2cc(C)nc3c(C)cccc23)cc1	76.5*	35.5	80.6*	87.2*	7.7	76.6*	59.7*
NC(N)=N/N=C/c1ccc(Br)cc1	34.4*	9.6	25.8*	28.5	-8.5	10.0	55.7*
Cc1cccc(NC(=O)c2ccc(N3C(=O)C4C5C=CC(C6CC56)C4C3=O)cc2)c1 (stereo unspecified)	·	-33.6	22.8*	·	38.0	·	11.7
CCOC(=O)C1CCN(C(=O)/C=C/c2ccc3c(c2)OCO3)CC1	·	-195.5	-4.6	·	-74.0	·	·
COc1cc2[nH]c(=S)nc(NCc3ccc(Cl)cc3)c2cc1OC	·	1.4	29.7*	·	19.8	·	41.6*
Cn1c(=O)c2nc(NCc3ccccc3)cnc2n(C)c1=O	3.9	-11.8	-4.3	-7.4	18.8	-4.3	·
C/C(=N\NC(=O)COc1ccccc1-c1ccccc1)c1ccc(O)cc1O	-11.3	50.5	74.1*	·	50.9	3.9	42.2*
COc1ccccc1N1CCN(C(=O)C2CC2)CC1	·	·	·	·	-1.6	·	·
COc1ccc(Nc2nnc(SCc3cn4c(C)cccc4n3)s2)cc1	5.7	-11.8	22.2*	-20.5	-5.4	-1.4	2.2
COc1ccc(Nc2oc(COc3cccc(C)c3)nc2C#N)cc1	5.5	-44.5	5.3	-4.5	29.5	1.4	·
COCCCNC(=S)NNC(=O)c1cc(Cl)c(O)c(Cl)c1	-1.3	-10.8	1.2	·	3.9	-5.6	·
SMILES	BaF3 tox	KLF5 inh	IEC-6 cytotox	APP transl inh	aSyn 5UTR inh	Ba/F3 V617F tox	IEC-6 tox confirm
C=CCOc1ccc(C(=O)Nc2ccccc2C(=O)NCc2cccnc2)cc1	·	47.2	39.3*	·	-51.8	·	25.7*
CCOc1ccccc1C1CC(=O)Nc2cc(C)c(C)cc21 (stereo unspecified)	·	10.9	41.8*	·	33.7	·	26.2*
O=c1c2oc3ccccc3c2ncn1Cc1ccccc1F	-0.5	-27.3	33.8*	-4.4	-9.9	-5.3	12.2
Cc1ccc(-c2nc3ccccc3[nH]2)s1	14.0	-136.1	5.5	-114.0	-80.3	10.3	·
CCN(CC(=O)Nc1c(F)cccc1F)C(=O)c1n[nH]c2ccccc12	·	9.8	4.4	·	-2.6	·	·
CCOc1cc(/C=C2\CN(CC)C/C(=C\c3ccc(O)c(OCC)c3)C2=O)ccc1O	·	19.2	73.6*	·	102.4*	·	23.5*
O=C(Nc1ccc(CN2CCCCC2)cc1)c1sc2ccccc2c1Cl	-0.9	-35.7	0.7	·	-158.7	0.1	·
COC(=O)c1c(C)oc2ccc(N(C(=O)c3ccncc3)S(=O)(=O)c3ccc(C)cc3)cc12	75.2*	45.2	52.1*	89.0*	109.8*	85.8*	56.7*
O=C(CCC(=O)N1CCN(c2cccc(Cl)c2)CC1)c1cccs1	·	·	·	·	5.4	·	·
Fc1cccc(NCCc2c[nH]c3ccccc23)n1	·	-27.8	-1.6	·	-101.1	·	·
O=C(Nc1ncc(Cc2ccccc2)s1)c1cccs1	11.9	-172.0	3.3	-193.6	21.1	1.3	·
O=C(NC1CCCCCC1)c1c2c(nc3ccccc13)CCN(Cc1ccccc1)C2	3.4	-12.9	-2.1	-12.9	-56.8	-2.4	·
COc1ccccc1C(=O)NNC(=S)NC(=O)c1cccs1	·	60.5	47.7*	·	73.2*	·	28.0*
CSc1nnc(NC(=O)c2nc(S(=O)(=O)Cc3ccccc3F)ncc2Cl)s1	·	-6.7	2.7	·	-9.4	·	·
CCCc1nnc(NC(=O)CSc2nnc(-c3ccco3)n2C)s1	·	18.9	-0.2	·	-0.6	·	·
O=c1[nH]nc(SCc2ccccc2)n1C1CC2C=CC1C2 (stereo unspecified)	1.5	-1.8	2.2	·	-14.0	1.2	·
O=C(Cn1nc(CNc2ccc(Br)cc2)[n+]2c1CCCCC2)c1ccc([N+](=O)[O-])cc1	2.6	4.3	3.2	·	1.1	1.4	·
NNC(=O)c1cc2ccccc2[nH]1	2.6	33.5	31.5*	90.4*	55.0	2.8	-5.0
CCOc1ccc(C2C(C(=O)c3ccco3)=C(O)C(=O)N2CCN2CCOCC2)cc1 (stereo unspecified)	·	-21.9	-3.7	·	-3.9	·	·
CC(=O)N(C1=C(Cl)C(=O)c2ccccc2C1=O)C1CCCCC1	-4.9	-12.6	25.1*	·	?	1.5	8.5
O=C(NCCC1CCCCN1S(=O)(=O)c1ccccc1)C(=O)Nc1ccc(F)cc1F (stereo unspecified)	·	·	·	·	0.3	·	·
O=C(CN1CCN(C(=O)C2CCCO2)CC1)Nc1ccc(Cl)c(Cl)c1 (stereo unspecified)	·	-31.3	-12.3	·	-4.9	·	·
Nc1ncn([C@@H]2O[C@H](CO)[C@@H](O)[C@H]2O)c(=O)n1	·	·	·	·	32.5	·	·
Cc1cc(C)n(CC(=O)c2cccc(N)c2)n1	2.3	-17.9	-3.9	-10.6	-9.0	-1.4	·
CCc1nnc(NC(=O)c2nc(S(=O)(=O)Cc3cccc(C)c3)ncc2Cl)s1	·	14.7	40.7*	·	-114.5	·	5.8
